Assay [1] in a line: A CellTox Green Cytotoxicity Assay to monitor cytotoxicity in HepG2 cells - 0 hour (AID 1224882). Further: nearly all actives have a fitted effect of over 35% in size. Further: potency means the concentration at half of the fitted maximal effect. The method, boiled down:
(§1)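 First, HepG2 cells (600/well) mixed with reagent were plated; second, after 5 h at 37 C they received compounds via pintool; third, fluorescence was measured at 0 h through 40 h at 8 h intervals.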

Assay [2] is described as follows: A CellTox Green Cytotoxicity Assay to monitor cytotoxicity in HepG2 cells - 32 hour (AID 1224883). Further: nearly all actives have a fitted effect of over 50% in size. Further: potency means the concentration at half of the fitted maximal effect. The method, boiled down:
as §1

Assay [3] in a line: A CellTox Green Cytotoxicity Assay to monitor cytotoxicity in HEK293 cells - 8 hour (AID 1224884). Further: nearly all actives have a fitted effect of over 35% in size. Further: potency means the concentration at half of the fitted maximal effect. In a few lines: (§2)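 Dead-cell fluorescence measured kinetically: asymmetric cyanine dye, HEK293, 600 cells/well, 5 h settle, 23 nL cpd/DMSO, 37 C, reads 0–40 h every 8 h.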
Assay [4] in a line: qHTS RealTime-Glo MT Cell Viability Assay in HepG2 cells - 16 hour (AID 1224885). Further: nearly all actives have a fitted effect of over 50% in size. In a few lines: (§3)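 HepG2 suspension premixed with RealTime-Glo reagents is plated at 600 cells per well and left 5 h at 37 C/5% CO2. Compounds in DMSO then go in, and bioluminescence reflecting viable cell number is recorded over 40 h.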
Assay [5] can be described thus: qHTS RealTime-Glo MT Cell Viability Assay in HEK293 cells - 24 hour (AID 1224886). Further: top concentration of the series differs between compounds; nearly all actives have a fitted effect of over 50% in size. In a few lines:
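Reads taken at 0, 8, 16, 24, 32 and 40 h from the same wells. HEK293 cells (600/well) carried RealTime-Glo reagents from seeding, with compound added after a 5 h settle at 37 C.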

The nature of assay [6]: qHTS RealTime-Glo MT Cell Viability Assay in HEK293 cells - 8 hour (AID 1224887). Further: top concentration of the series differs between compounds; nearly all actives have a fitted effect of over 50% in size. In a few lines:
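600 HEK293 cells per well, dispensed already mixed with RealTime-Glo MT reagents. Compound dosing came 5 h later. The same wells were read for luminescence at 0, 8, 16, 24, 32 and 40 h of exposure at 37 C.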
A general note: qHTS replaces the single test concentration by a dilution series.

Assay [7] is described as follows: A CellTox Green Cytotoxicity Assay to monitor cytotoxicity in HEK293 cells - 16 hour (AID 1224888). Further: nearly all actives have a fitted effect of over 35% in size. Further: potency means the concentration at half of the fitted maximal effect. In a few lines: as §2
The nature of assay [8]: qHTS RealTime-Glo MT Cell Viability Assay in HepG2 cells - 0 hour (AID 1224889). Further: nearly all actives have a fitted effect of over 50% in size. The method, boiled down: as §3
Assay [9] is described as follows: A CellTox Green Cytotoxicity Assay to monitor cytotoxicity in HepG2 cells - 8 hour (AID 1224890). Further: nearly all actives have a fitted effect of over 45% in size. Further: potency means the concentration at half of the fitted maximal effect. In a few lines:
as §1

A short description of assay [10]: qHTS assay to identify small molecule antagonists of the estrogen receptor alpha (ER-alpha) signaling pathway using the BG1 cell line in the presence of 0.1 nM 17-beta-estradiol - cell viability counter screen (AID 1259241). Further: nearly all actives have a fitted effect of over 40% in size. The method, boiled down: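 Cells were plated and left 24 hr, compounds in DMSO were pinned in, 17beta-estradiol was added to 0.1 nM final, and after 22 hr CellTiter-Fluor reagent was added for 30 min before fluorescence was read.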

The nature of assay [11]: qHTS assay to identify small molecule antagonists of the androgen receptor (AR) signaling pathway using the MDA cell line in the presence of 0.5 nM R1881 - cell viability counter screen (AID 1259242). Further: nearly all actives have a fitted effect of over 45% in size. In a few lines: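 qHTS format. MDA-kb2 (MMTV-luc, AR/GR responsive) + cpd + 0.5 nM R1881 final, 16 hr 37C/0% CO2 → CellTiter-Fluor 30 min → fluorescence intensity.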
For assay [12], the target named is Androgen receptor (Homo sapiens) (UniProt P10275). The experiment in a line: qHTS assay to identify small molecule antagonists of the androgen receptor (AR) signaling pathway using the MDA cell line in the presence of 0.5 nM R1881 (AID 1259243). Further: nearly all actives have a fitted effect of over 50% in size. The method, boiled down: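 Antagonist mode quantitative HTS in MDA-kb2 MMTV-luciferase cells, agonist R1881 at 0.5 nM final, 16 hr exposure at 37C and 0% CO2, luminescent detection.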

Assay [13] in a line: qHTS assay to identify small molecule HDAC inhibitors (AID 1259364).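 Further: wild-type HCT-116 cells with endogenous class I/II HDAC activity; top concentration of the series differs between compounds; nearly all actives have a fitted effect of over 45% in size.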 In a few lines: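 Quantitative high-throughput format: overnight-seeded HCT-116 cells got compounds for 2 hr at 37C; HDAC-Glo I/II reagent added, 30 min RT, luminescence measured.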
The nature of assay [14]: qHTS assay to identify small molecule HDAC inhibitors - cell viability counter screen (AID 1259365). In a few lines:
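Counter screen in wild-type HCT-116 cells: compounds dissolved in DMSO are pin-transferred onto overnight-plated cells and left 2hr at 37C. ATP-based CellTiter-Glo luminescence then measures viable cells.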

Assay [15] is described as follows: qHTS assay to identify small molecule agonists of the sonic hedgehog signaling (Shh) pathway - cell viability counter screen (AID 1259366). Further: nearly all actives have a fitted effect of over 50% in size. In a few lines: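 Cells are plated at 2,000 per well and left 4hr at 37C, 5% CO2 before compound addition. After 23hr of treatment, CellTiter-Fluor reagent is added for 1hr at 37C and fluorescence is measured.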
A short description of assay [16]: qHTS assay to identify small molecule antagonists of the sonic hedgehog signaling (Shh) pathway - cell viability counter screen (AID 1259367). Further: nearly all actives have a fitted effect of over 55% in size. The method, boiled down: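 Fluorescence read-out (CellTiter-Fluor, 1 hr at 37C) taken after 23 hr compound treatment of 3T3 Gli1-Luc cells stimulated with conditioned medium. Cells were seeded at 2,000 per well and pre-incubated 4 hr.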

Assay [17] is described as follows: qHTS assay to identify small molecule agonists of the sonic hedgehog signaling (Shh) pathway (AID 1259368; calls by dose curve;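 further: NIH/3T3-derived 3T3Gli1-Luc cells carrying a stable Gli1-driven firefly luciferase reporter; series mostly up to about 92 µM; nearly all actives have a fitted effect of over 15% in size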). The method, boiled down:
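Quantitative high-throughput format using a Gli1-driven firefly luciferase reporter line derived from NIH/3T3 cells. After a 24 hr compound treatment at 37 C and 5% CO2, luminescence reported Gli1 response element activity.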

Assay [18] can be described thus: qHTS assay to identify small molecule antagonists of the sonic hedgehog signaling (Shh) pathway (AID 1259369; calls by dose curve; further: nearly all actives have a fitted effect of over 45% in size). The method, boiled down: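 Stable Gli1-Luc reporter NIH/3T3 clone; quantitative HTS in stimulated mode with conditioned medium. Luminescence measured after 24hr compound treatment at 37 C.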
The target of assay [19] is Estrogen receptor (Homo sapiens) (UniProt P03372). The assay can be described thus: qHTS assay to identify small molecule antagonists of the estrogen receptor alpha (ER-alpha) signaling pathway using the BG1 cell line in the presence of 0.1 nM 17-beta-estradiol (AID 1259244). Further: nearly all actives have a fitted effect of over 50% in size. In a few lines:
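Reporter is a stably transfected luciferase under four estrogen responsive elements in VM7Luc4E2 cells expressing native full-length ER-alpha; inhibition of 0.1 nM (final) 17beta-estradiol-driven signal over 22 h is read by luminescence.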

Values without a mark were called inactive. Results filed as inconclusive are left out. Active and inactive are the calls of the source. Unless noted, the call rests on the fitted dose curve; in most records, active means well fitted curve in the direction sought with a large enough effect in the repeat runs; inconclusive means weak or mixed curves; inactive means no such curve, though single readings can be large; an effect the other way counts as inactive or inconclusive.
On the % scale 0 is the no-effect control and ±100 the full control effect.

Chain of Androgen receptor (Homo sapiens) (P10275 whole entry, looked up): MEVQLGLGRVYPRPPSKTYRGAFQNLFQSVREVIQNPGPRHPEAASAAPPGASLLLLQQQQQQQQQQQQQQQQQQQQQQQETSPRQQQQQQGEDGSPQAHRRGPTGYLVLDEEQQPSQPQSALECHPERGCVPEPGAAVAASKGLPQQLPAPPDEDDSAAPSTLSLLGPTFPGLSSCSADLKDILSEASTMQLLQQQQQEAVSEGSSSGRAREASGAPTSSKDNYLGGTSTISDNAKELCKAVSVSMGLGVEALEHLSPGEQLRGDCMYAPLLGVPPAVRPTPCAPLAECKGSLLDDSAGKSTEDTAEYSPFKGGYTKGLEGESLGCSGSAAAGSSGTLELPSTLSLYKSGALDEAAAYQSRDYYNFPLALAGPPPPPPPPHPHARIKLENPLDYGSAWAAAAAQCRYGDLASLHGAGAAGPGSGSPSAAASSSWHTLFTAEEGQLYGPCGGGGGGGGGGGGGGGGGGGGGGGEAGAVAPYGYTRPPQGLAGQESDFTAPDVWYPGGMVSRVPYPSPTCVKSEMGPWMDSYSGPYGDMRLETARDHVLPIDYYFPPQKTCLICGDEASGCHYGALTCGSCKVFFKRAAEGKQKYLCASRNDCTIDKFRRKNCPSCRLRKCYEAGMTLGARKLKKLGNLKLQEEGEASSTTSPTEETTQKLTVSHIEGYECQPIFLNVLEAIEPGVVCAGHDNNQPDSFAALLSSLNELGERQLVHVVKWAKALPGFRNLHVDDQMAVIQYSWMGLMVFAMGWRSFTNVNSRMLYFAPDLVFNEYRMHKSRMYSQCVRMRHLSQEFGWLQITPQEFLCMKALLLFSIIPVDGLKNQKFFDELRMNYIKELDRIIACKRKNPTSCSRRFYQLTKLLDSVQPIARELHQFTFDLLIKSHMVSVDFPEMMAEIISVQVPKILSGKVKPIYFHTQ
Chain of Estrogen receptor (Homo sapiens) (P03372 whole entry, looked up): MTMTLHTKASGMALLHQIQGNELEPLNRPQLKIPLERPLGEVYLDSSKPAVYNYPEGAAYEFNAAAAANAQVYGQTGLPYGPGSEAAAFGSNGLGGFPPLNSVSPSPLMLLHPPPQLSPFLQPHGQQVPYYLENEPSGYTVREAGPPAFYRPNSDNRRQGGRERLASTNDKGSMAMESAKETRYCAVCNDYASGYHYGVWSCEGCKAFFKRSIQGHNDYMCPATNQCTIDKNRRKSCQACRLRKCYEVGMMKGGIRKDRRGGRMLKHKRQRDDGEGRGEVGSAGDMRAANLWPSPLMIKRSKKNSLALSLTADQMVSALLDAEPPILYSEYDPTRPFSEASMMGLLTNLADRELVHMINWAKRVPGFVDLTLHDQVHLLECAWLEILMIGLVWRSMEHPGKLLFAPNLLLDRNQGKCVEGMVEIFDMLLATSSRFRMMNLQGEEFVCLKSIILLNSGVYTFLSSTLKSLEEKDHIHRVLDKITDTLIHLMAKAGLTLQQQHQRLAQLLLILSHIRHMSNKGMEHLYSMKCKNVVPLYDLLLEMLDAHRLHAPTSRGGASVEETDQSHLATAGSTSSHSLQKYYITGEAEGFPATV

For `CC1(C)C(=O)N(Br)C(=O)N1Br`, the Potency result in assay [1], in [2], in assay [3], in assay [4], in [5] and in assay [6] was “inactive” each time. Besides, the Potency result in assay [7], in assay [8], in [9], in [10], in [11] and in assay [12] was “inactive” in each case. Besides, the Potency result in assay [13], in assay [14], in assay [15], in assay [16], in assay [17] and in [18] was “inactive” throughout.
As for `COc1nccnc1CC(C)C`, the Potency result in assay [1], in assay [2], in assay [3], in assay [4], in [5] and in [6] was “inactive” each time. For the same compound, the Potency result in assay [7], in [8], in assay [9], in assay [10], in assay [11] and in [12] was “inactive” each time. Further, the Potency entry in assay [19], in assay [13], in assay [14], in [15], in assay [17] and in assay [18] was “inactive” in each case.
For the compound `CCCCCCCCCCCCCCCC`, the Potency result in assay [1], in assay [2], in [3], in assay [4], in assay [5] and in assay [6] was “inactive” each time. Also, the Potency entry in [7], in assay [8], in [9], in assay [10], in assay [11] and in [19] was “inactive” each time. The Potency entry in assay [13], in assay [14], in assay [15], in [16], in assay [17] and in assay [18] was “inactive” throughout.
Consider `CO[Si](CCC1CCC2OC2C1)(OC)OC` (centres undefined), for which the Potency result in assay [1], in assay [2], in [3], in assay [4], in [5] and in assay [6] was “inactive” each time. Moreover, the Potency entry in assay [7], in assay [8], in assay [9], in [10], in assay [11] and in assay [12] was “inactive” each time. For the same compound, the Potency result in [19], in assay [14], in assay [15], in assay [16], in assay [17] and in assay [18] was “inactive” each time.
Take `CCN1CCN(c2cc(-c3ccc(F)cc3)c3c(n2)CCCCCC3)CC1`: in assay [1], the cytotoxicity is -0.25% [at 15.8 µM]. Also, the cytotoxicity increase in assay [2] is 34% [at 15.8 µM]; in [3], -3.6% [at 15.8 µM]; in assay [9], 2.47% [at 15.8 µM]. Also, the activity change, negative = cytotoxic in assay [4] is -4% [at 15.8 µM]. For the same compound, the activity change, negative = cytotoxicity was -6.43% [at 15.8 µM] in [5]; 3.49% [at 15.8 µM] in assay [6]; 21.1% [at 15.8 µM] in assay [8]; 4.69% [at 19 µM] in assay [10]; -2.01% [at 19 µM] in assay [14]. Moreover, the activity change in [7] was 4.21% [at 15.8 µM, active compounds read high]; in assay [17], -0.431% [at 18.9 µM, active compounds read high]. For the same compound, the viability change, negative = cytotoxic was 1.73% [at 19 µM] in [11], -8.82% [at 19 µM] in assay [15] and -5.57% [at 19 µM] in [16]. Besides, in assay [12], the activity, negative = inhibition is -22% [at 19 µM]. In addition, the activity change, negative = inhibition is 1.74% [at 19 µM] in [13] and 15.3% [at 19 µM] in assay [18].
On to `CC(C)CCOCCC(C)C`, for which the Potency entry in [1], in assay [2], in assay [3], in assay [4], in [5] and in assay [6] was “inactive” throughout. Moreover, the Potency entry in [7], in assay [8], in [9], in [10], in assay [11] and in [12] was “inactive” in each case. The Potency entry in assay [19], in [13], in [14], in assay [16] and in assay [17] was “inactive” throughout.
For `C=CC(C)(CCC=C(C)C)OC(=O)/C=C/c1ccccc1` (centres undefined), the Potency in assay [1] was 27.5 µM (active); in assay [2], 43.6 µM (active); in assay [3] it was 38.9 µM (active); in [7], 27.5 µM (active); in [9] it was 43.6 µM (active). Also, the Potency result in [4], in assay [5], in assay [6], in [8], in assay [10] and in assay [11] was “inactive” throughout. In addition, the Potency entry in assay [12], in [19], in assay [13], in assay [14], in assay [15] and in assay [16] was “inactive” in each case. Further, the Potency result in assay [17] is “inactive”.
Regarding `C=C/C=C/C=C/CCCCC`, the cytotoxicity in assay [1] was -3.64% [at 15.8 µM]. The results for the cytotoxicity increase in assay [2], in assay [3] and in [9] were -4.15% [at 15.8 µM], -3.53% [at 15.8 µM] and -1.01% [at 15.8 µM], respectively. Also, in [4], the activity change, negative = cytotoxic is -10.1% [at 15.8 µM]. In addition, the activity change, negative = cytotoxicity was 13% [at 15.8 µM] in assay [5], -1.22% [at 15.8 µM] in assay [6], -16.9% [at 15.8 µM] in assay [8] and -4.24% [at 19 µM] in assay [10]. The activity change is -0.0444% [at 15.8 µM, active compounds read high] in assay [7] and -0.134% [at 18.9 µM, active compounds read high] in [17]. Moreover, the values for the viability change, negative = cytotoxic in assay [11] and in assay [16] were -0.871% [at 19 µM] and -2.58% [at 19 µM], respectively. The activity, negative = inhibition in assay [12] was 3% [at 19 µM]. Besides, the figures for the activity change, negative = inhibition in assay [19], in assay [13] and in assay [18] were -0.135% [at 19 µM], -2.93% [at 19 µM] and -23.5% [at 19 µM], respectively.
As to `O=C[C@H](O)[C@H](O)[C@H](O)CO`, the Potency entry in [1], in assay [2], in [3], in assay [4], in assay [5] and in [6] was “inactive” throughout. Also, the Potency entry in assay [7], in assay [8], in assay [9], in assay [10], in [11] and in assay [12] was “inactive” each time. Further, the Potency result in assay [13], in assay [14], in [15], in [16] and in assay [17] was “inactive” throughout.
In the case of `CCCCCCS`, the Potency result in assay [1], in [2], in [3], in [4], in assay [5] and in [6] was “inactive” throughout. In addition, the Potency entry in [7], in [8], in assay [9], in assay [10], in assay [11] and in assay [12] was “inactive” throughout. Moreover, the Potency entry in assay [19], in assay [13], in assay [14], in assay [15], in assay [16] and in assay [17] was “inactive” in each case.
On to `OCCCS`, for which the Potency result in assay [1], in assay [2], in assay [3], in assay [4], in [5] and in assay [6] was “inactive” in each case. Moreover, the Potency result in assay [7], in assay [8], in assay [9], in [10], in [11] and in assay [12] was “inactive” each time. Besides, the Potency entry in assay [19], in assay [13], in [14], in assay [15] and in assay [17] was “inactive” each time.

The values above are taken from PubChem BioAssay (Tox21).
